# Out of some 68,000 compounds screened, about 2,700 (4%) showed an effect of 50% or more. The full list was thinned out, with strong results kept by preference.
# System: Plasmodium berghei
# Assay: Screen against P. berghei liver stage (PbLuc), transformed with Luciferase, at 2uM
# Format: functional, HepG2
# Conditions: tested at 2 uM
row,SMILES,INHIBITION [%]
1,CCS(=O)(=O)N1Cc2c(Cn3cccc3)nn(C(C)C)c2C1,-24.79
2,CS(=O)(=O)N1CCN(C(=O)c2cncs2)CC(C(N)=O)C1 (configuration not stated),-33.32
3,CC(=O)N1CCOC2(CCN(C(=O)C3CC3)CC2)C1,-31.76
4,CCN1CCC(Cn2ccc3ccc(C(=O)OC)cc3c2=O)C1 (configuration not stated),39.26
5,COc1cccc(-c2noc(C3CCN(CC4CCCCC4)C3)n2)c1 (configuration not stated),30.29
6,Cn1ccc2c(ccn2CC(=O)Nc2ccc(Br)cc2)c1=O,0.5
7,CCOCc1nn(CC2CC2)c2c1CN(Cc1cccs1)CC2,34.93
8,O=C(C1CC=CC1)N1C[C@@H]2CN(Cc3ccsc3)CCO[C@@H]2C1,-10.92
9,Oc1cc(CNCCN2CCCCC2)nc2c(F)cccc12,-6.77
10,CC(C)N1CCC(c2nc3ccc(-c4ccnn4C)cn3n2)CC1,51.94
11,O=C(CCC(=O)NCc1cccc(Br)c1)NCCN1CCCC1,-64.94
12,CC(CNC(=O)N1CCN(c2ncccn2)CC1)Cc1cccs1 (configuration not stated),5.82
13,Cc1nnsc1C(=O)NCc1cccnc1N(C)C,6.17
14,Cc1cc(NC(=O)c2ccc(-n3ncc(C#N)c3N)cc2)n(C)n1,-28.98
15,CC(C)C1=NOC(c2nc(Cc3ccccc3)no2)C1 (configuration not stated),50.46
16,CC(C)c1nnc2n1CCN(Cc1csc(-c3cnn(C)c3)n1)C2,47.25
17,O=C(NCc1ccc(Cl)s1)c1cc(CN2CCCC(O)C2)on1 (configuration not stated),4.38
18,Clc1cncc(NCc2cccc(COC3CCOCC3)c2)n1,-0.39
19,CC(C)OCCC(=O)NCCC(=O)N1CCN(c2ccccn2)CC1,-8.63
20,COc1cc(N2CCOC(c3ccc(F)cc3)C2)ncn1 (configuration not stated),19.27
21,CN(Cc1cn2c(n1)CN(Cc1ccsc1)CC2)Cc1ccco1,-9.48
22,Cc1nc(C)c(S(=O)(=O)NC(=O)c2sccc2C)s1,24.23

row,SMILES,INHIBITION [%]
1,CC(C)CN1CCC(NCCNc2cccnc2)CC1,2.06
2,O=C(COCc1ccccc1)N1CCC(OCc2cccnc2)CC1,34.34
3,O=C(NCCc1cccs1)[C@]12COC[C@H]1CN(c1ncccn1)C2,44
4,Cc1cc(C)n(C2CCCN(C(=O)Cc3cn4ccsc4n3)C2)n1 (configuration not stated),20.57
5,Cc1ccc(C(=O)N(C)CCOc2ccccc2F)c(=O)[nH]1,54.62
6,Cc1nc(C2(O)CCCNCC2)sc1CCOc1ccccc1Cl (configuration not stated),-16.62
7,Cc1ncc(CN2CCC(c3nc4cc(Cl)ccc4o3)CC2)s1,56.38
8,CCc1nnc(CN2CCOC(Cn3cc(C)cn3)C2)o1 (configuration not stated),-50.23
9,Cc1cc(-c2cnc(N3CCSCC3)nc2-c2ccc(C)s2)on1,-48.18
10,O=C(NCC1CC1)C1CN(C(=O)Nc2ccccc2)CC12CCOCC2 (configuration not stated),-48.3
11,O=C(CSC1CCCC1)N1CCN(c2ccc(-n3cncn3)nn2)CC1,15.96
12,CCc1nc(CNC(C)c2cccc(N3CCCC3=O)c2)cs1 (configuration not stated),0.45
13,CCN(CC1CCOC1)C(=O)c1ccn(-c2ccc(OC)cc2)n1 (configuration not stated),-8.85
14,Cc1nsc(N2CCN(C(=O)Nc3ccc4[nH]ccc4c3)CC2)n1,57.75
15,Fc1ccc(-c2nc(CN3CCOC(Cn4cccn4)C3)co2)cc1 (configuration not stated),-17.31
16,CCn1ncc(C(=O)NCCc2nc(-c3ccc(C)cc3)n[nH]2)c1C,-0.21
17,CC(=O)N1C[C@@H](c2ccsc2)[C@@H]2CN(Cc3ccccc3Cl)CC[C@@H]21,-27.6
18,Cc1nnc(CN(Cc2ccc(Cl)c(Cl)c2)C(C)C)o1,55.36
19,Cc1[nH]ncc1C(=O)N(CC(C)C)CC(O)c1ccc(F)cc1 (configuration not stated),25.65
20,Cn1cc(C(=O)CC2CCCN2C(=O)c2cncc3ccccc23)cn1 (configuration not stated),11.1
21,CN1CCN(S(=O)(=O)c2ccc(C(=O)N3CC[C@@H](O)C3)cc2)CC1=O,-27.61
22,c1cnc(N2CCCC(NCc3ccc(-n4ccnc4)cc3)C2)nc1 (configuration not stated),1.91

row,SMILES,INHIBITION [%]
1,Cc1ncc(CN2CCOC(CNc3cccnn3)C2)s1 (configuration not stated),58.05
2,COCCN1CCN(Cc2noc(C3CC3)n2)CC1C (configuration not stated),53.03
3,Cc1nc(CN(C)C(=O)c2ccc(Cn3cnnn3)cc2)cs1,21.57
4,Cc1ccc2c(c1)CN(CC(=O)NCCc1ccc(F)cc1)CC(C)O2 (configuration not stated),-16.71
5,Cc1noc(C)c1CNC(=O)N(C)C1CCN(c2ccccc2)C1=O (configuration not stated),-7.88
6,COCCN1C[C@@H]2CC[C@H]1CN(Cc1ccc3ccccc3n1)C2,50.32
7,CC(NCCNS(=O)(=O)c1cccc(Cl)c1)C1CCOCC1 (configuration not stated),53.16
8,CC(=O)NC1CCCN(C(=O)Nc2nnc(C(C)C)s2)C1 (configuration not stated),20.14
9,c1cnc2c(c1)nc1n2[C@@H](CNCc2nccs2)COC1,-111.95
10,NC(=O)NCC1CCCCN1Cc1nc(-c2ccco2)no1 (configuration not stated),-3.06
11,O=C(CNC(=O)c1ccccc1F)NCc1ccccn1,-20.05
12,COCCN1C(=O)c2ccc(C(=O)NCCc3c[nH]cn3)cc2C1=O,34.59
13,CSCC(C)(O)CNS(=O)(=O)c1ccc(Br)cc1 (configuration not stated),9.27
14,COc1c(C2CCCN2Cc2noc(C)n2)c(C)nn1C (configuration not stated),21.83
15,COc1cncc(-n2ccnc2-c2ccc(C(=O)O)s2)c1,48.58
16,CCS(=O)(=O)N1CCCC(c2ccnc(N(C)C)c2)C1 (configuration not stated),59.91
17,CN(C)c1ccc(NC(=O)NCc2ccc(Cl)s2)cn1,17.62
18,Cc1nn(C)cc1CN1CCC(c2ncc(Cl)cc2S(C)(=O)=O)CC1,20.51
19,COc1ccc(Cl)cc1CS(=O)(=O)CC(=O)N(C)Cc1ccccc1F,51.94
20,Cc1nccn1-c1ccc(=O)n(CCNC(=O)c2ccncc2)n1,-45.03
21,CC(C)Cc1cc(NC(=O)c2n[nH]c3ccccc23)n(C)n1,64.16
22,COCCN1CCCC2(CCN(c3nccnc3N(C)C)C2)C1=O (configuration not stated),-38.59

row,SMILES,INHIBITION [%]
1,COc1ncccc1CN1C[C@@H]2OCCN(CCN(C)C)[C@@H]2C1,22.18
2,CSCc1ccc(C(=O)NCCCNc2ccc(C(F)(F)F)cn2)cc1,6.77
3,CCC(C)N(Cc1ccsc1)C(=O)c1ccc(CO)cc1 (configuration not stated),52.98
4,COc1cccn(CC(=O)N(C)CCC2CCOCC2)c1=O,69.67
5,O=C(c1ccnnc1)N1CCN2C[C@H](OCc3ccccn3)C[C@H]2C1,26.94
6,O=C(OC1CCC1)c1ncccc1OCC(F)(F)F,21.72
7,CO[C@@H]1CCN(S(=O)(=O)c2cn(C)cn2)[C@H]1Cc1ccccc1,4.38
8,CCOc1ccc(Cl)c(C(=O)NCc2ccc(C(=O)NC)cc2)n1,23.92
9,O=C(Nc1ccc(-c2nc3c([nH]2)CCNC3)cc1)N1CCCC1,-15.03
10,COc1ncc(C(F)(F)F)c(C(=O)O)c1Cl,30.38
11,CCN1CCCC12CCCN(c1ncccn1)C2 (configuration not stated),-23.31
12,CCS(=O)(=O)N1CCC2(CC1)CN(c1cncnc1)C(=O)CO2,-28.81
13,CCN(Cc1c(F)cccc1F)Cn1nc(C)c2c(C)onc2c1=O,62.13
14,Cc1cc(-c2ccccc2C(=O)O)nc(C2CCCCN2C)n1 (configuration not stated),11.52
15,CCN(CC(=O)NCc1nc(C2CC2)no1)Cc1ccc(Cl)cc1,-37.68
16,CO[C@H]1CO[C@@]2(CCCN(S(=O)(=O)c3ccccc3)C2)C1,-1.81
17,CC(C)(C)NC(=O)CNc1ncc(Br)cn1,-20.72
18,Brc1cccc(C2(CNCc3cc[nH]c3)CCOCC2)c1,10.93
19,Cc1noc(C2CCN(C(=O)c3ccc(C(F)(F)F)nc3)CC2)n1,5.05
20,COc1ccccc1CC(=O)N1CCCC(n2nc(C)cc2C)C1 (configuration not stated),-7.5
21,CN1C(=O)c2cccc(NC(=O)c3ccc4c(c3)OCCO4)c2C1=O,27.8
22,CC(C)Oc1ncc(C(=O)N2CCC(NC(=O)C3CC3)CC2)cc1Cl,-58.69

row,SMILES,INHIBITION [%]
1,CNc1cc(C2CCCN2C(=O)CCc2cnn(C)c2C)ccn1 (configuration not stated),73.23
2,Cn1c(=O)c2c(n3ncnc13)NC(=O)CC2c1ccc(F)cc1 (configuration not stated),53.55
3,Cc1cccc(CN2C(=O)CCC23CCN(C(=O)c2ccco2)CC3)c1,70.48
4,O=C1CN(C(=O)c2cc(-c3ccco3)nc3c(Cl)cccc23)CCN1,38.83
5,CCc1ncc(C(=O)N2CCN(c3cnn(C)c(=O)c3)CC2)cn1,24.36
6,CC(C)(C)n1nc(C2CC2)cc1C(=O)NC1CCN(CC(N)=O)CC1,40.97
7,Cn1cc(CN2CC[C@H]3O[C@@H](C(=O)NC4CC4)CC[C@H]32)cn1,-43.66
8,CCc1nc(CNC(C)Cn2cccn2)cs1 (configuration not stated),55.7
9,COCc1nc(C(=O)N2CCCC2c2c(C)nn(C)c2C)cs1 (configuration not stated),5.1
10,CN(C(=O)CC1=CCCCC1)C1CCCN(C2Cc3ccccc3C2)C1 (configuration not stated),-12.75
11,O=C(CCc1c[nH]cn1)N1CC[C@@H](c2ccc3ccccc3c2)[C@H](O)C1,43.1
12,N#CCCN(CCC#N)C(=O)c1ccc(OCC2CC2)cc1,5.98
13,CN(C)C[C@@H]1CN(C2CCN(c3ccccc3Cl)CC2)C[C@@H]1CO,32.26
14,COCc1ccc(C(=O)N2CC[C@H](O)[C@@H](n3ccnc3)CC2)cc1,-7.01
15,Cc1ccc(S(=O)(=O)NC(=O)CCOCC(C)C)s1,-13.12
16,CC(Cc1c(F)cccc1F)NC(=O)CN(CC(N)=O)C(C)C (configuration not stated),58.53
17,CS(=O)(=O)N1CCOCC2(CN(Cc3ccc(F)cc3)CCO2)C1 (configuration not stated),-64.46
18,CC(C)NC(=O)N1C[C@@H]2C[C@H](C(=O)NCc3ccccc3)[C@H](C1)O2,36.17
19,Cc1cnn(CCNCC(O)COc2ccc(F)cc2)c1 (configuration not stated),-0.05
